We go through 39 compounds from ChEMBL document CHEMBL4513146, “CO-ADD screening of Karazin Kharkiv National University (Ukraine) compounds”.

SMILES strings stand for the structures. Results with a measured potency or affinity are listed apart.

In one assay the test system is Klebsiella pneumoniae. The settings on record: Concentration 32 ug.mL-1;; ASSAY_TEST Inhibition of Bacterial Growth; detection method Absorption (OD600); MEDIA CAMHB; plate type 384well; NBS; CORNING #3640; time 18 hr.
As a reminder, the Inhibition is the change of the read-out against control, counted positive when it falls. For `COc1cccc(-n2ccn3c(SCC(=O)N4CCN(c5ccccc5F)CC4)nnc3c2=O)c1`, the Inhibition is given as 17.26%.
The same measure, in the same setting: as for `O=C(CSc1nnc2c(=O)n(-c3ccccc3)ccn12)Nc1cc(F)ccc1F`, the figure is -0.92%; as for `Cc1ccc(-c2ccc3nn(Cc4ccc5c(c4)OCO5)c(=O)n3n2)cc1C`, 2.14%; as for `CC(C)c1nnc2c(=O)n(CC(=O)Nc3ccc(Cl)cc3)c3ccccc3n12`, 16.79%.
On to `COc1ccc(NC(=O)Cn2nc3c(Sc4ccccc4)nc4ccccc4n3c2=O)cc1Cl`, for which the Inhibition is 5.63%.
Still for that read-out and setting: as for `Cc1ccc(-c2ccc3nn(CC(=O)N4CCN(c5ccccc5)CC4)c(=O)n3n2)cc1C`, the figure is 1.81%; as for `COc1ccccc1-n1ccn2c(SCC(=O)Nc3ccc(C)cc3Cl)nnc2c1=O`, 5.82%; as for `O=C(Cn1nc2c(Sc3ccccc3)nccn2c1=O)Nc1ccc2c(c1)OCO2`, 1.19%.
As to `CCCCc1ccc(NC(=O)Cn2c(=O)c3nnc(C(C)C)n3c3ccccc32)cc1`, the Inhibition came out at 18.09%.
The same measure, in the same setting: the same measure for `CCc1cccc(NC(=O)CSc2nnc3c(=O)n(-c4ccccc4)ccn23)c1`: 3.17%; for `CCc1ccc(N(Cc2ccccc2F)S(=O)(=O)c2cccn3c(C)nnc23)cc1`: 6.64%; for `CCCCn1c(=O)c2sccc2n2c(CCC(=O)NCCC34CC5CC(CC(C5)C3)C4)nnc12`: 8.76%.
`CCCCN(CC)c1ccc2nnc(CCc3nc(-c4ccc(Br)cc4)no3)n2n1`: the Inhibition stood at 10.38%.
In the case of `CCCN(C)c1nccn2c(=O)n(CC(=O)Nc3cccc(C(C)=O)c3)nc12`, the Inhibition is 4.82%.
On the same count and under the same terms, the same measure for `N#Cc1cccc(NC(=O)CSc2nnc3c4cc(-c5ccccc5)nn4ccn23)c1`: 9.61%; for `Cc1cc(C)c(NC(=O)Cn2nc3ccc(SC4CCCCC4)nn3c2=O)c(C)c1`: 7.83%; for `CCOc1ccccc1CNC(=O)CCc1nnc2ccc(-c3ccc(C)cc3)nn12`: 6.87%.
Regarding `CCCCN(C)c1ccc2nnc(CCc3nc(-c4cccc(Br)c4)no3)n2n1`, the Inhibition is reported as 13.86%.
As to `Cc1ccc(Cn2c(=O)c3ccc(C(=O)NC4CCCC4)cc3n3c(=O)n(CC#N)nc23)cc1`, the Inhibition was found to be 8.48%.
On the same count and under the same terms, as for `Cc1ccccc1NC(=O)Cn1nc2ccc(SC3CCCCC3)nn2c1=O`, the figure is 2.21%.
Take `COc1ccc(NC(=O)c2ccc3nn(CC(=O)Nc4ccc(C(F)(F)F)cc4)c(=O)n3c2)cc1`: the Inhibition is given as -7.6%.
As to `Cc1cc2nn(CC(=O)Nc3cc(F)ccc3C)c(=O)n2c(Nc2ccc(C)c(F)c2)n1`, the Inhibition was 11.43%.
Still for that read-out and setting: as for `O=C(Cn1nc2ccc(SCc3ccc(Cl)cc3)nn2c1=O)NC1CCCCC1`, the figure is 3.63%; as for `Cc1cc(Br)ccc1NC(=O)Cn1nc2c(Sc3ccccc3)nccn2c1=O`, 5.06%.
For `COc1ccccc1NC(=O)Cn1c(=O)c2nnc(C(C)C)n2c2ccccc21`, the Inhibition is 6.56%.

In the next assay the test system is Candida albicans. The settings on record: Concentration 32 ug.mL-1; ASSAY_TEST Inhibition of Fungal Growth; detection method Absorption (OD530).
Regarding `COC(=O)c1ccc(NC(=O)Cn2nc3c(Oc4ccccc4)nccn3c2=O)cc1`, the Inhibition is listed as 3.86%.
Take `COc1ccc(-c2cc3c4nn(CC(=O)Nc5cc(OC)cc(OC)c5)c(=O)n4ccn3n2)cc1`: the Inhibition is 33.73%.
Same read-out and setting: as for `COc1ccccc1-n1ccn2c(SCC(=O)NCc3ccc(Cl)cc3)nnc2c1=O`, the figure is 4.77%; as for `CCc1ccc(N(Cc2ccccc2)S(=O)(=O)c2cccn3c(C)nnc23)cc1`, -1.36%; as for `Cc1ccc(Sc2nccn3c(=O)n(CC(=O)Nc4ccc(Br)cc4C)nc23)c(C)c1`, -0.15%.
Still for that read-out and setting: the same measure for `O=c1c2nnc(SCc3ccccc3Cl)n2ccn1-c1ccc(F)cc1`: 2.71%; for `Cc1ccc(NC(=O)Cn2nc3c(Oc4ccccc4)nccn3c2=O)c(Cl)c1`: -1.78%; for `COc1cccc(-n2ccn3c(SCC(=O)Nc4ccc5c(c4)OCCO5)nnc3c2=O)c1`: 3.13%.
The same measure, in the same setting: the same measure for `CCc1nnc2c(S(=O)(=O)N(Cc3cccc(OC)c3)c3ccccc3)cccn12`: 4.76%; for `Cc1ccc(-c2ccc3nn(Cc4nc(-c5ccc(Cl)cc5)no4)c(=O)n3n2)cc1`: 7.26%.
Take `COc1cc(NC(=O)Cn2nc3c(Oc4ccccc4)nccn3c2=O)cc(OC)c1`: the Inhibition is given as -1.97%.
Still for that read-out and setting: the same measure for `O=C(Cn1nc2c(N3CCN(c4ccccc4)CC3)nccn2c1=O)Nc1ccc2c(c1)OCO2`: 4.15%; for `O=C(CSc1nnc2c(=O)n(-c3ccccc3)ccn12)Nc1ccc(Cl)cc1`: 0.98%; for `Cc1cccc(Oc2nc3ccccc3n3c(=O)n(CC(=O)Nc4ccc5c(c4)OCCO5)nc23)c1C`: -0.7%.
Same read-out and setting: as for `COc1cccc(-n2ccn3c(SCC(=O)N4CCN(c5ccccc5F)CC4)nnc3c2=O)c1`, the figure is 0.16%; as for `O=C(CSc1nnc2c(=O)n(-c3ccccc3)ccn12)Nc1cc(F)ccc1F`, 1.57%.
As to `Cc1ccc(-c2ccc3nn(Cc4ccc5c(c4)OCO5)c(=O)n3n2)cc1C`, the Inhibition turned out to be 1.11%.
On the same count and under the same terms, as for `CC(C)c1nnc2c(=O)n(CC(=O)Nc3ccc(Cl)cc3)c3ccccc3n12`, the figure is 3.6%; as for `COc1ccc(NC(=O)Cn2nc3c(Sc4ccccc4)nc4ccccc4n3c2=O)cc1Cl`, 1.75%.
On to `Cc1ccc(-c2ccc3nn(CC(=O)N4CCN(c5ccccc5)CC4)c(=O)n3n2)cc1C`, for which the Inhibition was 0.84%.
The same measure, in the same setting: as for `COc1ccccc1-n1ccn2c(SCC(=O)Nc3ccc(C)cc3Cl)nnc2c1=O`, the figure is 3.4%; as for `O=C(Cn1nc2c(Sc3ccccc3)nccn2c1=O)Nc1ccc2c(c1)OCO2`, 12.77%.
Turning to `CCCCc1ccc(NC(=O)Cn2c(=O)c3nnc(C(C)C)n3c3ccccc32)cc1`, the Inhibition was -0.74%.
Same read-out and setting: the same measure for `CCc1cccc(NC(=O)CSc2nnc3c(=O)n(-c4ccccc4)ccn23)c1`: 8.67%.
On the same count and under the same terms, as for `CCc1ccc(N(Cc2ccccc2F)S(=O)(=O)c2cccn3c(C)nnc23)cc1`, the figure is 0.88%; as for `CCCCn1c(=O)c2sccc2n2c(CCC(=O)NCCC34CC5CC(CC(C5)C3)C4)nnc12`, -0.35%.
Same read-out and setting: as for `CCCCN(CC)c1ccc2nnc(CCc3nc(-c4ccc(Br)cc4)no3)n2n1`, the figure is 6.33%.
Turning to `CCCN(C)c1nccn2c(=O)n(CC(=O)Nc3cccc(C(C)=O)c3)nc12`, the Inhibition is given as 2.07%.
As for `N#Cc1cccc(NC(=O)CSc2nnc3c4cc(-c5ccccc5)nn4ccn23)c1`, the Inhibition amounted to 7.44%.
Same read-out and setting: as for `Cc1cc(C)c(NC(=O)Cn2nc3ccc(SC4CCCCC4)nn3c2=O)c(C)c1`, the figure is 19.78%.
Consider `CCOc1ccccc1CNC(=O)CCc1nnc2ccc(-c3ccc(C)cc3)nn12`, for which the Inhibition was determined as 2.37%.
Consider `CCCCN(C)c1ccc2nnc(CCc3nc(-c4cccc(Br)c4)no3)n2n1`, for which the Inhibition is listed as 15.05%.
Same read-out and setting: as for `Cc1ccc(Cn2c(=O)c3ccc(C(=O)NC4CCCC4)cc3n3c(=O)n(CC#N)nc23)cc1`, the figure is 2.86%.
Still for that read-out and setting: as for `Cc1ccccc1NC(=O)Cn1nc2ccc(SC3CCCCC3)nn2c1=O`, the figure is -1.85%.
In the case of `COc1ccc(NC(=O)c2ccc3nn(CC(=O)Nc4ccc(C(F)(F)F)cc4)c(=O)n3c2)cc1`, the Inhibition is listed as 4.22%.
On the same count and under the same terms, as for `Cc1cc2nn(CC(=O)Nc3cc(F)ccc3C)c(=O)n2c(Nc2ccc(C)c(F)c2)n1`, the figure is 3.99%; as for `O=C(Cn1nc2ccc(SCc3ccc(Cl)cc3)nn2c1=O)NC1CCCCC1`, 3.05%; as for `Cc1cc(Br)ccc1NC(=O)Cn1nc2c(Sc3ccccc3)nccn2c1=O`, 6.68%.
On to `COc1ccccc1NC(=O)Cn1c(=O)c2nnc(C(C)C)n2c2ccccc21`, for which the Inhibition is recorded as -0.06%.
